The values that follow come from PubChem BioAssay AID589 (National Center for Advancing Translational Sciences (NCATS), 2007).

Molecules are shown by their SMILES. Hit rate of the full screen: of about 59,000 compounds, about 6,200 (11%) were called active. Inconclusive results (about 9%) are left out. Rule as the data show it: active = max dye-equivalent concentration above about 10 nM; inconclusive = mostly about 1.1 nM to 9.6 nM; inactive = weaker than that. For the sample, actives were picked, then their nearest neighbours and some compounds at random.

The nature of this assay: qHTS Assay for Spectroscopic Profiling in 4-MU Spectral Region. The conditions noted are these: compound autofluorescence, 340/450 nm, 4-MU equivalents; hits give high values. In a few lines: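 Compounds in 100 mM Tris, pH 8.0, incubated 15 min at room temperature, then fluorescence read at 340 nm excitation/450 nm emission. Signal converted to 4-MU dye-equivalent concentration using an on-plate six-point 4-MU standard curve.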
As to `CCc1ccc(CCC(=O)Nc2ccc(S(N)(=O)=O)cc2)o1`, the max dye-equivalent concentration entry was “inactive”.
As for `Cn1c(/C(C#N)=C2/CCCCCN2)nc2ccccc21`, the max dye-equivalent concentration was 22 nM (active).
Take `O=C1c2ccccc2C(=O)N1CCCSc1ccccc1`: the max dye-equivalent concentration result is “inactive”.
For the molecule `CCCc1nnc(NC(=O)c2cc(OC)cc(OC)c2)s1`, the max dye-equivalent concentration result was “inactive”.
Under `CCn1c(Cc2ccccc2)nnc1SCc1nc2ccccc2c(=O)[nH]1` stands “inactive”; under `O=C(c1cc(C(F)(F)F)cc(C(F)(F)F)c1)N1CCC[C@@]2(CCN(c3ccccn3)C2)C1`, “inactive”.
Take `COc1ccc(OC)c(N=Cc2c(O)[nH]c3ccccc23)c1`: the max dye-equivalent concentration was 59 nM (active).
Under `COc1ccc(N2CCN(C(=O)CSc3ncnc4c3cnn4-c3ccc(OC)cc3)CC2)cc1` stands “inactive”; under `COc1cccc2cc(C(C)N(CCCN3CCOCC3)C(=O)Nc3ccc(Cl)cc3)oc12` (stereo unspecified), “inactive”.
On to `O=c1[nH]c(=O)c2nc3ccccc3nc2[nH]1`, for which the max dye-equivalent concentration is 210 nM (active).
Under `CC(C)(C)c1nc(NCC2CCCO2)c2nnn(Cc3ccccc3)c2n1` (stereo unspecified) stands “inactive”; under `CCCn1c(O)c(CN2CCCC(C)C2)c(C)c(C#N)c1=O` (stereo unspecified), 13 nM (active); under `Cc1cc(OCC(=O)O)c(Cl)cc1Cl`, “inactive”.
Under `Cc1cc(N2CCCC2)n2nc(C)c(-c3ccccc3)c2n1` stands 660 nM (active).
Turning to `CCOC(=O)c1c(NC(=O)c2cccs2)sc(C)c1C`, the max dye-equivalent concentration was 190 nM (active).
`CC(C)Cc1ccc(S(=O)(=O)N2CCN(C(=O)c3ccco3)CC2)cc1`: the max dye-equivalent concentration result is “inactive”.
Regarding `Cc1ccc(C(CC(=O)O)Nc2nc(N3CCCCC3)nc(N3CCCCC3)n2)cc1` (stereo unspecified), the max dye-equivalent concentration entry is “inactive”.
For `COc1cccc(Cn2c(=O)c(CCc3ccccc3)nc3cnc(N(C)C)nc32)c1`, the max dye-equivalent concentration was 22 nM (active).
Consider `CCc1ccccc1NC1c2ccccc2C(=O)N1c1cccnc1` (stereo unspecified), for which the max dye-equivalent concentration entry was “inactive”.
Consider `Cc1csc(NC(=O)CN2CCCCCC2)n1`, for which the max dye-equivalent concentration result is “inactive”.
For the molecule `CCC(C)(C)NC(=O)C(c1cccn1C)N(Cc1ccc(C)cc1)C(=O)Cn1nnc2ccccc21` (stereo unspecified), the max dye-equivalent concentration entry was “inactive”.
Regarding `CC(=O)Nc1cccc(-c2cnc3ccccc3n2)c1`, the max dye-equivalent concentration result is “inactive”.
As for `Cc1ccc(-c2c3c(=O)n(C)c(=O)n(C)c3cn2-c2ccccc2O)cc1`, the max dye-equivalent concentration result was “inactive”.
With `Cc1ccnc(N2CCC(C(=O)NC3CCCCCC3)CC2)n1`, the max dye-equivalent concentration entry was “inactive”.
With `Cn1c(=O)c2c(nc(OCc3cccnc3)n2Cc2ccccc2)n(C)c1=O`, the max dye-equivalent concentration entry is “inactive”.
As to `O=C1N=C(N2CCOCC2)CS1`, the max dye-equivalent concentration result was “inactive”.
On to `COc1ccc(CC(=O)Nc2ccc(-c3nnc(-c4ccc(C)cc4)o3)cc2)cc1`, for which the max dye-equivalent concentration result was “inactive”.
With `Cn1c(=O)c2c(nc(CN3CCOCC3)n2Cc2ccccc2)n(C)c1=O`, the max dye-equivalent concentration entry was “inactive”.
Take `CC(=O)Nc1ccc(S(=O)(=O)N2CCN(CCCOc3cc(C)ccc3C)CC2)cc1`: the max dye-equivalent concentration entry is “inactive”.
Under `O=C(Nc1nn(Cc2ccccc2F)cc1Br)c1cccs1` stands “inactive”.
The result for `O=C(Nc1ncc2c(n1)CC(c1ccco1)CC2=O)c1ccc(Cl)cc1` (stereo unspecified) reads “inactive”; that for `Cc1nc(NC(CC(C)C)C(=O)O)c2nc(C)oc2n1` (stereo unspecified), “inactive”; that for `COc1ccc(CNc2ncnc3ccc(-c4cccnc4)cc23)c(OC)c1`, “inactive”.
In the case of `Cc1ccc(S(=O)(=O)NCc2nc3ccccc3c(=O)n2N)cc1`, the max dye-equivalent concentration entry is “inactive”.
For the molecule `CCOCC(=O)Nc1sc2c(c1C(=O)OCC)CCCC2`, the max dye-equivalent concentration entry was “inactive”.
The result for `CCC(=O)Nc1cccc(NC(=O)CSc2nnc(-c3ccc(NS(C)(=O)=O)cc3)n2C)c1` reads “inactive”; that for `CCOc1cc(C)c(Cl)cc1S(=O)(=O)n1nnc2ccccc21`, “inactive”.
On to `CC(C)OCCCNc1nc2c(c(=O)n(Cc3ccccc3F)c(=O)n2C)n1C`, for which the max dye-equivalent concentration result was “inactive”.
As to `COc1ccc(OCCCC(=O)Nc2nnc(C3CCCO3)s2)cc1` (stereo unspecified), the max dye-equivalent concentration entry is “inactive”.
As for `Cc1ccc(OCc2nc(C#N)c(N3CCCC3)o2)cc1`, the max dye-equivalent concentration entry is “inactive”.
`O=C(COC(=O)CCC(=O)c1cccs1)NCc1ccco1`: the max dye-equivalent concentration entry was “inactive”.
Regarding `CCCOc1cccc(C(=O)Nc2nnn(CCC)n2)c1`, the max dye-equivalent concentration result is “inactive”.
Turning to `O=C(Nc1nnc(CCc2ccccc2)s1)C1CCCO1` (stereo unspecified), the max dye-equivalent concentration entry was “inactive”.
The result for `Cc1cnc(CNc2cc(-c3c(C)noc3C)ncn2)cn1` reads 18 nM (active); that for `Cc1cc(N2CCN(Cc3ccc4c(c3)OCO4)CC2)n2ncnc2n1`, “inactive”.
The result for `O=C(CCc1ccccc1)Nc1ccc(NC(=O)C2CC2)nc1` reads “inactive”; that for `COCCNC(=O)c1ccccc1-c1nc(-c2ccccc2Cl)no1`, “inactive”.
Turning to `Cc1ccc(S(=O)(=O)c2nc(NCCCn3ccnc3)sc2Cl)cc1`, the max dye-equivalent concentration result is “inactive”.
With `CCOc1ccccc1C(=O)NCc1ccco1`, the max dye-equivalent concentration entry is “inactive”.
Under `COc1ccc(C2=CC(c3cccc(OC)c3)n3nnnc3N2)cc1` (stereo unspecified) stands 13 nM (active); under `CCCN1C2=C(C(=O)CCC2)C(c2ccc(O)c(Br)c2)C2=C1CCCC2=O`, 78 nM (active).
The result for `CC[C@@H]1Cc2cc(O)ccc2C2=C1c1ccc(O)cc1C[C@H]2CC` reads 270 nM (active); that for `COc1ccc2[nH]c(=O)c(CN(Cc3nnnn3CCc3ccccc3)CC3CCCO3)cc2c1` (stereo unspecified), 360 nM (active); that for `COc1ccc(OC)c(CNC(=O)C2CCCN(c3nc4ccccc4o3)C2)c1` (stereo unspecified), “inactive”.
For the molecule `CC(C)OC(=O)C(C#N)c1nc2ccccc2nc1N1CCN(Cc2ccccc2)CC1` (stereo unspecified), the max dye-equivalent concentration result is “inactive”.
`O=C1CC(Cc2ccccc2)C(=O)N1c1ccc(Cl)cn1` (stereo unspecified): the max dye-equivalent concentration result was “inactive”.
